This is an account of results in ChEMBL document CHEMBL5308504, “Tm Shift (DSF) assay results for EUbOPEN Chemogenomics Library” (2023).

Where “and” joins values, the source holds several entries; their conditions need not be identical. Equal entries are not always repeated.

Usually ΔTm stands for the change in melting temperature against a reference sample.

Conditions in all cases: Compound concentration 20.0 uM, Protein concentration 2.0 uM, Result type QC Liability
Assay [1] concerns the target Tyrosine-protein kinase ABL1 (Homo sapiens) (UniProt P00519).
Assay [2] deals with Cyclin-dependent kinase 2 (Homo sapiens) (UniProt P24941).
For assay [3], the target named is Casein kinase I isoform delta (Homo sapiens) (UniProt P48730).
Chain of Casein kinase I isoform delta (Homo sapiens) (P48730 whole entry, looked up, canonical isoform): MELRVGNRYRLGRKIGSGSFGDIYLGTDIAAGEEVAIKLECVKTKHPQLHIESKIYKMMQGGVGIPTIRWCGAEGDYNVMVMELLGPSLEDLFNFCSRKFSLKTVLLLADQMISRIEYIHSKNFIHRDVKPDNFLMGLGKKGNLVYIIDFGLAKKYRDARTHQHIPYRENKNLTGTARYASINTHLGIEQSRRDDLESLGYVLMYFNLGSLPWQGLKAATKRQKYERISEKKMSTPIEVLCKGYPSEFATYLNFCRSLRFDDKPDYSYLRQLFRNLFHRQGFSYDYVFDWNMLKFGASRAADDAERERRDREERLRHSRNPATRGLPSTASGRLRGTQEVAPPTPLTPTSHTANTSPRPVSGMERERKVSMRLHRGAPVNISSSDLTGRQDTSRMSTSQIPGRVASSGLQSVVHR
Assay [4] addresses Glycogen synthase kinase-3 beta (Homo sapiens) (UniProt P49841).
In assay [5] the target is Mitogen-activated protein kinase 1 (Homo sapiens) (UniProt P28482).
Chain of Mitogen-activated protein kinase 1 (Homo sapiens) (P28482 whole entry): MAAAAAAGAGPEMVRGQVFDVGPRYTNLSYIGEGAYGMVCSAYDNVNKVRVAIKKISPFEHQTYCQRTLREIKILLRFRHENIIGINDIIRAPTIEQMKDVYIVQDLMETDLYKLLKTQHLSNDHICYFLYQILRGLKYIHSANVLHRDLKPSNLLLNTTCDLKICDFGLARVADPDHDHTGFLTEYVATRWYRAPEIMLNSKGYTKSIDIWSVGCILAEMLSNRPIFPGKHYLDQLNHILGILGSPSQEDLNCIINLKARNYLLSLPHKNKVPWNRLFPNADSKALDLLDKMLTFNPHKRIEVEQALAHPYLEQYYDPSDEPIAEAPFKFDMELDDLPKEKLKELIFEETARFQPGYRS
The target in assay [6] is T1, Aurora kinase A (Homo sapiens) (UniProt O14965).
T1 sequence (whole entry): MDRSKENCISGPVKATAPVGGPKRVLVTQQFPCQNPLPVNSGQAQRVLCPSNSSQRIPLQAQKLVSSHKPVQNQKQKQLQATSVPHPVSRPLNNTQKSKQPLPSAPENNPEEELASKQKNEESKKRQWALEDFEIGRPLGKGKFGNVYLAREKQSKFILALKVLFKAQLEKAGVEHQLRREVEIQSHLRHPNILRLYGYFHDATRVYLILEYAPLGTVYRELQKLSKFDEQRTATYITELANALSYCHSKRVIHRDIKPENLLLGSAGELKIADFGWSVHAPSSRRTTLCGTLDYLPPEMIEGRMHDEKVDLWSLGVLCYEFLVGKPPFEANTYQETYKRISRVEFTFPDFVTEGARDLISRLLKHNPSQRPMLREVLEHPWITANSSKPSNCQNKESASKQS

Chain of Tyrosine-protein kinase ABL1 (Homo sapiens) (P00519 whole entry): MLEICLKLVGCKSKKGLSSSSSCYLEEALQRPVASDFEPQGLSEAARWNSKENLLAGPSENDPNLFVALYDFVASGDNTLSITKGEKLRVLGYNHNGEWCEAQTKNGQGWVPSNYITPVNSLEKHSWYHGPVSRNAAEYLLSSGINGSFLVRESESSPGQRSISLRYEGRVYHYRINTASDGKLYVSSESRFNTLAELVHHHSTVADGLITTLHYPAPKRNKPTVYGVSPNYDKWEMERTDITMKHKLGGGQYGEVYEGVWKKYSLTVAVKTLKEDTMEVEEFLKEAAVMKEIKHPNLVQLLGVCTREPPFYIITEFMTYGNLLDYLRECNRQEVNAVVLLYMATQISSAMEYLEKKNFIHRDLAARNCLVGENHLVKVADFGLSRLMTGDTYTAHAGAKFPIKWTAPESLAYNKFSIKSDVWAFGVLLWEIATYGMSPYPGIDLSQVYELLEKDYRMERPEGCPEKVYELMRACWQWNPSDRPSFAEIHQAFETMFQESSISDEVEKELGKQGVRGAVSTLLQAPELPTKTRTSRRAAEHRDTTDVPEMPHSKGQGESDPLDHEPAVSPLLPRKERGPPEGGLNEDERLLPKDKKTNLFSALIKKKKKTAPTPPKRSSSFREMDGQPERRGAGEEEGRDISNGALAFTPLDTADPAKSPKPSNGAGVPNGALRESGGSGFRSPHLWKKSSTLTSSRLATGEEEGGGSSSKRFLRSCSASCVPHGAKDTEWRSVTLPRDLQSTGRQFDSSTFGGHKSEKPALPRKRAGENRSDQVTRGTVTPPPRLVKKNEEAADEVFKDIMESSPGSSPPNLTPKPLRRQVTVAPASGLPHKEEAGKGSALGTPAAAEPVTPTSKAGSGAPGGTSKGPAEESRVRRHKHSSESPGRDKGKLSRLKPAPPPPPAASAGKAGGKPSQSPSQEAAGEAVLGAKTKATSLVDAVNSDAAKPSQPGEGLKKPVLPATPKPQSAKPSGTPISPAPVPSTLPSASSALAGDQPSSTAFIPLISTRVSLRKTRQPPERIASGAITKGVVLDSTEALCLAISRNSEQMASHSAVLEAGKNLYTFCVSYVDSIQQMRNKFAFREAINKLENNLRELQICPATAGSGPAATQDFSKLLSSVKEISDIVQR
Chain of Glycogen synthase kinase-3 beta (Homo sapiens) (P49841 whole entry, looked up): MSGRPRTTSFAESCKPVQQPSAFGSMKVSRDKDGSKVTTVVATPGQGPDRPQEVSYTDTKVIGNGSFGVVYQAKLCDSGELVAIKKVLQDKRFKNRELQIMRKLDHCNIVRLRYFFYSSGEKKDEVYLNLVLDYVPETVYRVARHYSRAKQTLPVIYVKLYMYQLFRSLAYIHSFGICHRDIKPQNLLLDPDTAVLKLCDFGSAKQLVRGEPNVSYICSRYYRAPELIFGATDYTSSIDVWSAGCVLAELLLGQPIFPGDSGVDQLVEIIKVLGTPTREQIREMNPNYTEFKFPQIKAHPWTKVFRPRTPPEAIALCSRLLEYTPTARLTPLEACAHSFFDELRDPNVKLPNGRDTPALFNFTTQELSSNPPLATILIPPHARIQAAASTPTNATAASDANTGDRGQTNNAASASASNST

Regarding `CNC(=O)COc1cc2cc(Nc3nc(N4C[C@H](C)C[C@H](C)C4)ncc3Cl)ccc2n(C)c1=O`, the ΔTm in assay [1] was -0.28 °C; in assay [2] it was 0.46 °C; in assay [3], 0.11 °C; in assay [4], -0.11 °C; in assay [5] it was 0.15 °C; in assay [6], 0.07 °C.

For the compound `NCc1ccc(OCCCc2sc(-c3ccc4c(c3)/C(=N/Nc3nc5ccccc5s3)CCC4)nc2C(=O)O)cc1`, the ΔTm in assay [1] was 0.43 °C; in assay [2], 0.49 °C; in assay [3], -0.37 °C; in assay [4], -0.12 °C; in assay [5] it was -0.02 °C; in assay [6] it was 1.25 °C.

Regarding `Cn1c(C2(NC(=O)c3ccc(NCC4CCCCC4)nc3)CCC2)nc2ccc(/C=C/C(=O)O)cc21`, the ΔTm was 0.22 °C in assay [1]; 0.23 °C in assay [2]; 0.38 °C in assay [3]; -1.07 °C in assay [4]; 0.02 °C in assay [5]; 0.04 °C in assay [6].

With `CC(=O)c1ccc2c(c1)/C(=C(/Nc1cccc(C#N)c1)c1ccc3c(c1)OCCO3)C(=O)N2`, the ΔTm in assay [1] is 6.24 °C; in assay [2] it was 5.79 °C; in assay [3], 1.02 °C; in assay [4] it was 12 °C; in assay [5], 0.75 °C; in assay [6] it was 4.32 °C.

For `CC(C)(C)c1cnc(CSc2cnc(NC(=O)C3CCN(CC(=O)NCCOCCOCCOCCNc4cccc5c4C(=O)N(C4CCC(=O)NC4=O)C5=O)CC3)s2)o1` (stereo unspecified), the ΔTm in assay [1] is -2.84 °C; in assay [2], 9.12 °C; in assay [3] it was 0 °C; in assay [4] it was 10.8 °C; in assay [5] it was 0.99 °C; in assay [6], 7.5 °C.

Turning to `Nc1c(CC(=O)O)cccc1C(=O)c1ccc(Br)cc1`, the ΔTm in assay [1] was 1.3 °C; in assay [2], 0.36 °C; in assay [3] it was 0.21 °C; in assay [4], 0.59 °C; in assay [5] it was 0.2 °C; in assay [6], 0.08 °C.

On to `COc1ccc(Br)cc1S(=O)(=O)NC(=O)/C=C/c1cc(Cl)ccc1Cc1ccc2ccccc2c1`, for which the ΔTm in assay [1] was -0.6 °C; in assay [2], -1.22 °C; in assay [3] it was -6.17 °C; in assay [4], -2.44 °C; in assay [5] it was -4.21 °C; in assay [6], -3.37 °C.

On to `CCN(C(=O)c1cc(F)ccc1Oc1cncnc1N1CC2(CCN(C[C@H]3CC[C@H](NS(=O)(=O)CC)CC3)CC2)C1)C(C)C`, for which the ΔTm in assay [1] was 0.01 °C; in assay [2], 0.94 °C; in assay [3], -0.25 °C; in assay [4], -0.47 °C; in assay [5], 0.35 °C; in assay [6], -1.01 °C.

In the case of `COc1ccc2c(O[C@@H]3C[C@H]4C(=O)N[C@]5(C(=O)NS(=O)(=O)C6(C)CC6)CC5/C=C\CCCCC[C@H](NC(=O)c5ccn(C)n5)C(=O)N4C3)cc(OC(C)C)nc2c1C` (stereo partly specified), the ΔTm in assay [1] is -0.32 °C; in assay [2] it was -0.49 °C; in assay [3] it was -1.66 °C; in assay [4], -4.13 °C; in assay [5], -0.6 °C; in assay [6] it was -0.12 °C.

With `N=C(N)NCCC[C@H](NC(=O)CC1(CC(=O)N2CCN(C(c3ccccc3)c3ccccc3)CC2)CCCC1)C(=O)NCc1ccccc1`, the ΔTm was -0.53 °C in assay [1]; -1.78 °C in assay [2]; 0.02 °C in assay [3]; -1.84 °C in assay [4]; -0.93 °C in assay [5]; -0.79 °C in assay [6].

Take `O=C1Nc2ccc(I)cc2/C1=C/c1cc(Br)c(O)c(Br)c1`: the ΔTm in assay [1] is 2.98 °C; in assay [2] it was 0.35 °C; in assay [3], 0.18 °C; in assay [4], -1.46 °C; in assay [5], 0.48 °C; in assay [6], -0.27 °C.

Consider `Cc1cc(Cn2c(N3CC4(CNC4)C3)nc3cc(Cl)cc(N4CCN(C)CC4)c32)cc(C)c1F`, for which the ΔTm in assay [1] was -0.24 °C; in assay [2], 0.2 °C; in assay [3] it was 0.39 °C; in assay [4], -1.71 °C; in assay [5] it was 0.34 °C; in assay [6], 0.08 °C.

As for `Cc1cn([C@@H](C)CC#N)c(=O)c2cc(Cn3nc(C(F)F)cc3Cl)nn12`, the ΔTm in assay [1] is 0.12 °C; in assay [2], -0.57 °C; in assay [3] it was -0.18 °C; in assay [4] it was -0.66 °C; in assay [5], 0.18 °C; in assay [6], -0.51 °C.

As to `Cn1nccc1-c1ccc(Sc2cccc(C3(C(N)=O)CCOCC3)c2)cc1`, the ΔTm in assay [1] was -0.11 °C; in assay [2] it was 0.88 °C; in assay [3], -0.02 °C; in assay [4] it was -1.17 °C; in assay [5], 0.22 °C; in assay [6], 0.6 °C.

Regarding `COc1cc2ncnc(Nc3ccc4c(cnn4Cc4ccccc4)c3)c2cc1OC`, the ΔTm in assay [1] is -2.25 °C; in assay [2] it was -2.73 °C; in assay [3], 0.02 °C; in assay [4] it was -2.74 °C; in assay [5], -0.38 °C; in assay [6], 0.63 °C.

For the compound `CC1CN(CC(=O)N2CC(C)(C)c3nc(CO)c(Cc4ccc(F)cc4)cc32)C(CN2CCOCC2C)CN1` (stereo unspecified), the ΔTm was 0.01 °C in assay [1]; 0.68 °C in assay [2]; 0.32 °C in assay [3]; -1.07 °C in assay [4]; 0.17 °C in assay [5]; -1.32 °C in assay [6].

With `CC#CCC(C)[C@H](O)/C=C/[C@@H]1[C@H]2C/C(=C/CCCC(=O)O)C[C@H]2C[C@H]1O` (stereo partly specified), the ΔTm was -0.29 °C in assay [1]; 0.41 °C in assay [2]; 0.31 °C in assay [3]; -0.77 °C in assay [4]; 0.12 °C in assay [5]; -0.07 °C in assay [6].

As for `COC(=O)c1sccc1S(=O)(=O)Nc1ccc(Nc2ccccc2)cc1OC`, the ΔTm in assay [1] is 0.48 °C; in assay [2] it was 0.72 °C; in assay [3] it was 0.45 °C; in assay [4], -0.37 °C; in assay [5], -2.78 °C; in assay [6] it was -2.34 °C.

Regarding `CC(C)C(=O)N1CCC(c2cn(C)c3ncc(NC(=O)c4cccc(C#N)c4)c(C(F)(F)F)c23)CC1`, the ΔTm was -0.05 °C in assay [1]; 0.71 °C in assay [2]; 0.74 °C in assay [3]; -0.4 °C in assay [4]; 0.36 °C in assay [5]; -0.71 °C in assay [6].

On to `COC(=O)Nc1nc2c(s1)-c1c(c(-c3cccnc3)nn1-c1ccc(C3(N(C)C)CC3)cc1)CC2`, for which the ΔTm in assay [1] is 0.57 °C; in assay [2], 0.64 °C; in assay [3], -0.25 °C; in assay [4], -0.71 °C; in assay [5], 0.36 °C; in assay [6], -0.79 °C.

Take `Cn1ncc(NC(=O)c2nc(-c3c(F)cccc3F)sc2N)c1N1CC[C@@H](N)[C@H](F)CC1`: the ΔTm is 0.6 °C in assay [1]; 1.59 °C in assay [2]; 0.57 °C in assay [3]; 12.4 °C in assay [4]; 0.32 °C in assay [5]; 0.87 °C in assay [6].

`COc1cc(CN(CCN)C(=O)N[C@@H](C)c2ccccc2)ccc1OCc1ccccc1`: the ΔTm in assay [1] is 0.76 °C; in assay [2], 1.02 °C; in assay [3] it was 0.16 °C; in assay [4], -0.67 °C; in assay [5], 0.02 °C; in assay [6], 0.4 °C.

In the case of `CN1CCC(C#N)(NC(=O)[C@@H](NC(=O)N2CCOCC2)C(C)(C)C)CC1`, the ΔTm in assay [1] was -0.07 °C; in assay [2], 0.23 °C; in assay [3], 0.3 °C; in assay [4] it was -0.75 °C; in assay [5], 0.52 °C; in assay [6] it was -0.18 °C.

`Cn1c(C2(NC(=O)c3ccc4c(C5CCCC5)c(-c5ncc(Br)cn5)n(C)c4c3)CCC2)nc2ccc(/C=C/C(=O)O)cc21`: the ΔTm is -0.54 °C and 0.85 °C in assay [1]; -2.05 °C and -1.62 °C in assay [2]; -3.08 °C and -1.06 °C in assay [3]; -3.92 °C and -2.25 °C in assay [4]; -2.08 °C and -0.58 °C in assay [5]; -1.12 °C and -3.19 °C in assay [6].

Turning to `O=C(CCSCc1ccco1)NNC(=O)N1Cc2ccccc2Oc2ccc(Cl)cc21`, the ΔTm is 0.44 °C in assay [1]; 0.06 °C in assay [2]; -8.4 °C in assay [3]; -9.34 °C in assay [4]; 0.1 °C in assay [5]; 1.12 °C in assay [6].

As to `O=C(NCCN1CCOCC1)c1ccc2nn(CCOc3ccc(Cl)cc3)cc2c1`, the ΔTm in assay [1] is 0.88 °C; in assay [2] it was 0.59 °C; in assay [3] it was 0.35 °C; in assay [4], -0.24 °C; in assay [5], 0.56 °C; in assay [6] it was 0.05 °C.
